Reference: PMC5540273 (PLoS ONE, 2017)

Experiments:
Conditions in all cases: concentration: 1 μM, replicates: in singlicate; n = 1
[1] = test system: T1, RSK1(Kin.Dom.1-N-terminal)
T1 construct: gene RPS6KA1

[2] = test system: T2, RSK1(Kin.Dom.2-C-terminal)
T2 construct: gene RPS6KA1

[3] = test system: T3, RSK2(Kin.Dom.1-N-terminal)
T3 construct: gene RPS6KA3

[4] = test system: T4, RSK2(Kin.Dom.2-C-terminal)
T4 construct: gene RPS6KA3

[5] = test system: T5, RSK3(Kin.Dom.1-N-terminal)
T5 construct: gene RPS6KA2

[6] = test system: T6, RSK3(Kin.Dom.2-C-terminal)
T6 construct: gene RPS6KA2

[7] = test system: T7, RSK4(Kin.Dom.1-N-terminal)
T7 construct: gene RPS6KA6

[8] = test system: T8, RSK4(Kin.Dom.2-C-terminal)
T8 construct: gene RPS6KA6

S6K1 = test system: S6K1
SBK1 = test system: SBK1
SGK2 = test system: SGK2
SGK3 = test system: SGK3
SGK = test system: SGK
SIK2 = test system: SIK2
SIK = test system: SIK
SLK = test system: SLK
SNARK = test system: T9, SNARK
T9 construct: gene NUAK2

SNRK = test system: SNRK
SRC = test system: SRC
SRMS = test system: SRMS
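Note: KINOMEscan kinase panel screen.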

Compound	%Inh [1] [%]	%Inh [2] [%]	%Inh [3] [%]	%Inh [4] [%]	%Inh [5] [%]	%Inh [6] [%]	%Inh [7] [%]	%Inh [8] [%]	%Inh (S6K1) [%]	%Inh (SBK1) [%]	%Inh (SGK2) [%]	%Inh (SGK3) [%]	%Inh (SGK) [%]	%Inh (SIK2) [%]	%Inh (SIK) [%]	%Inh (SLK) [%]	%Inh (SNARK) [%]	%Inh (SNRK) [%]	%Inh (SRC) [%]	%Inh (SRMS) [%]
FC(F)(F)c1ccc(-c2ncn(CCCN3CCOCC3)c2-c2ccncc2)cc1 [SB-217780]	11	6	0	28	32	19	1	44	0	13	25	0	5	0	0	0	0	18	0	0
CCC(=O)c1c(-c2ccccc2)c2cc(Cl)ccc2c(=O)n1Cc1cc(S(C)(=O)=O)n(CC(F)F)n1	2	0	5	0	0	0	13	1	0	0	0	0	0	2	0	0	10	0	7	0
COc1cccc(-n2cnc3c(N)ncnc32)c1 [SKF-97416]	8	13	39	34	0	8	40	7	1	29	8	0	44	0	0	2	5	20	13	22
CCC(=O)c1c(-c2ccccc2)c2cc(Cl)ccc2c(=O)n1Cc1ccc(C(=O)O)cc1	0	0	0	0	0	0	0	0	0	0	6	0	1	7	0	0	0	0	0	0
CCC(=O)c1c(-c2ccccc2)c2cc(Cl)ccc2c(=O)n1Cc1cc(C(=O)NC2CC2)n(C)n1	0	8	0	30	6	0	8	0	7	0	5	10	2	55	1	0	0	0	0	0
O=c1cc(N2CCOCC2)nc2n(Cc3ccc(F)c(Cl)c3)ccn12 [GSK2297099]	19	10	0	0	27	0	0	11	0	0	0	19	0	0	0	0	20	0	0	0
O=C(Nc1n[nH]c2cc(-c3ccccc3F)ccc12)C1CC1 [SB-733371]	32	0	34	0	0	0	0	0	0	17	11	12	5	5	0	1	1	0	0	14
COc1cc(Nc2ccnc3ccc(C(F)(F)F)cc23)cc(OC)c1OC [GW577382]	18	0	98.3	32	4	20	0	21	1	5	0	0	10	25	31	24	0	0	36	0
COC(=O)c1c(-c2ccccc2)c2cc(C)ccc2c(=O)n1Cc1ccccc1	0	20	0	0	15	15	0	22	0	0	0	0	0	0	3	0	0	0	0	0
COc1cc2ncn(-c3cc(OCCCc4ccccc4)c(C(N)=O)s3)c2cc1OC [GSK205189]	2	10	7	2	0	0	12	18	0	0	0	0	0	0	2	79	0	0	0	0
